# The sample as a whole holds a higher share of hits than the screen did.
# Methyltransferases: Primary Screen for Target Class Profiling of Small Molecule Inhibitors of Methyltransferases. purified enzyme, MTase-Glo SAH luminescence; stronger effect = lower value. calls only at 40 µM. 25,000 compounds, 3.9% hits. AID 1745853, 2022; call rule not given here
#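 Each enzyme was reacted with SAM and its substrate, with compounds tested once at 40 uM; SAH formed was read by MTase-Glo luminescence.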
# MTase-Glo counter: Counterscreen for Target Class Profiling of Small Molecule Inhibitors of Methyltransferases. shares compounds with Methyltransferases. AID 1745851, 2022. Potency, µM (titrated, usually from 57.3 µM), inactives show top-dose activity change, negative = inhibition, actives largely listed as inhibitors. MTase-Glo coupled enzymes, SAH conversion luminescence, no MTase. 180 compounds, 6% hits; active = well fitted inhibition curve with a large enough effect; note: potency is the fitted concentration of half-maximal effect
# The depositor's hits bear a star; i = inactive; + = active, no number; ! = not active in a repeat; [ ] = remark or other dose. % is set by controls: 0 for no effect and ±100 for the full control effect.
SMILES,Methyltransferases,others
Cn1c(=O)n(C)c2cc(S(=O)(=O)Nc3ccc(N4CCOCC4)cc3)c(Cl)cc21,i,
COc1ccccc1CN1C(=O)c2cc(-c3cccs3)nn2CC1(C)C(=O)NC1CCCCC1 (stereo unspecified),i,
CC1(C(=O)NC2CCCCC2)Cn2c(nc3ccccc32)C(=O)N1Cc1cccs1 (stereo unspecified),i,
Oc1ccc(NCCN2CCCC2)cc1,+,MTase-Glo counter=-5.7%[114 µM]
COc1ccc(CN2CCc3nc(C(=O)NCCOc4ccccc4)oc3CC2)cn1,i,
CCOc1cccc(C2c3cccn3-c3sc4c(c3CN2C(=O)Nc2ccc(C)cc2)CCCC4)c1 (stereo unspecified),i,
COc1cccn(CC(=O)N2CCN(c3ccccc3C#N)CC2)c1=O,i,
COc1ccc(-c2cc3n(n2)CC(C)(C(=O)NCc2ccccc2)N(c2ccc(OC)cc2)C3=O)cc1 (stereo unspecified),i,
Cc1ccc(NC(=O)c2ncn3c2C(=O)N(C2CC2)C(C)(C(=O)NCCCOC(C)C)C3)cc1F (stereo unspecified),i,
CCCn1cnc2c1CN(S(=O)(=O)c1ccc(F)cc1)[C@H](C(=O)OC)C2,i,
Cc1ccc(NC(=O)N2CCCN(CCn3nc4n(c3=O)CCCC4)CC2)cc1F,i,
CCC(C)NC(=O)c1ccc2c(=O)n(C)c3nnc(SCC(=O)Nc4cccc(OC)c4)n3c2c1 (stereo unspecified),i,
CC(C)OCCCNC(=O)c1ccc2c(=O)nc3c(-c4cccc(F)c4)n[nH]n3c2c1,i,
COc1ccccc1-c1[nH]nc2ncc(C(=O)NCC3CC3)nc12,+,MTase-Glo counter=0.7%[85.7 µM]
COc1ncccc1-c1nc(-c2c(C)noc2C)cc2cc(CN(C)C)oc12,i,
CC(=O)N1CCC(C(=O)N2CCCC(c3nc4ncccc4[nH]3)C2)CC1 (stereo unspecified),i,
O=[S+]1([O-])NC2(CCN(Cc3ccc(F)cc3)CC2)CNc2ccccc21,i,
O=C(NCC1CC1)C1CCc2ncc(-c3ccc(F)cc3)n2C1 (stereo unspecified),i,
CC(=O)Nc1ccc(Nc2nc3c(S(=O)(=O)c4ccc(Br)cc4)nnn3c3ccccc23)cc1,i,
CN1CCC(c2c[nH]c3ccc(NC(=O)c4ccc(F)cc4)cc23)CC1,+,
CCOCCCNC(=O)c1cc2c(=O)[nH]c(-c3ccccc3)cn2n1,i,
CC(=O)N1CCN(NC(=O)c2ccc(F)cc2)CC1,i,
Cc1ccc(CCNC(=O)CNC(=O)C2(C)Cn3c(cc4ccccc43)C(=O)N2C)cc1 (stereo unspecified),i,
O=C(NCCN1CCN(c2cccc3ccc(O)cc23)CC1)c1ccc(F)cc1,i,
COc1ccc(-c2nnc3n2CCN([S+](=O)([O-])c2c(C)noc2C)C3)cc1,i,
SMILES,Methyltransferases,others
Cc1sc2ccn(CC(C)C)c(=O)c2c1C(=O)N1CCCCC1,i,
N#Cc1ccc(CN2CCC3(CNc4ccccc4[S+](=O)([O-])N3)C2)cc1 (stereo unspecified),i,
Cc1ccc(NS(=O)(=O)c2cc3c(cc2C)n(C)c(=O)n3C)cc1Cl,i,
COc1ccc2cc3n(c2c1)CC(C)(C(=O)NC1CCCC1)N(c1cc(C)cc(C)c1)C3=O (stereo unspecified),i,
O=C(OCc1ccccc1)N1CCOCC12CCN(Cc1c[nH]c3ccccc13)CC2,+,MTase-Glo counter=3.0%[85.7 µM]
CCC(C)N1C(=O)c2cc3occc3n2CC1(C)C(=O)NC1CCCCCC1 (stereo unspecified),i,
CC(=O)NC1CC2(CCN(Cc3ccc(O)cc3)CC2)c2ccccc21 (stereo unspecified),+,MTase-Glo counter=2.0%
COc1ccc(-c2cc3n(n2)CC(C)(C(=O)NCc2ccccc2)N(Cc2ccc(SC)cc2)C3=O)cc1 (stereo unspecified),i,
CN(C)CC1(O)CCC2(CCN(C(=O)c3cccn3C)CC2)CC1,+,MTase-Glo counter=5.41µM*
O=C(NCc1ccc(F)cc1)[C@@H]1C[C@@H](c2cccc(C(F)(F)F)c2)N(CC2CCOCC2)C1,i,
Cc1cnc(CCNC(=O)c2cccs2)n1C1CCC1,+,MTase-Glo counter=3.2%
CCn1c(=O)n(CC)c2cc(S(=O)(=O)N3CCN(Cc4ccc5c(c4)OCO5)CC3)ccc21,i,
CC(C)c1ccc(CC(=O)N2CCCc3ncc(C(=O)NCCc4c[nH]c5ccccc45)cc32)cc1,i,
CCOCCOC(=O)C(C)Oc1ccc2c(=O)c(-c3ccc(OC)c(OC)c3)c(C(F)(F)F)oc2c1 (stereo unspecified),i,
COc1ccc(OCc2cc(C(=O)NC(CO)C(C)C)no2)c2ccccc12 (stereo unspecified),+,MTase-Glo counter=2.3%
CC(C(=O)NCCc1ccc(Cl)cc1)n1ccc2cc(S(=O)(=O)N3CCCC3)ccc21 (stereo unspecified),i,
COc1ccccc1CNc1nc2c(S(=O)(=O)c3ccc(C)c(C)c3)nnn2c2ccccc12,i,
CCCCN(C)C(=O)c1c(C)sc2ccn(CCC)c(=O)c12,+,MTase-Glo counter=-1.1%
Cc1ccc(Cn2c(=O)c3ccccc3n3c(SCC(=O)Nc4ccc(Cl)cc4)nnc23)cc1,i,
COCCN1CCCC(c2[nH]ccc2C(=O)NCCc2nc3ccccc3[nH]2)C1 (stereo unspecified),i,
CCOc1ccc(C(=O)Cn2nc3n(Cc4ccc(F)cc4)c(=O)c4ccccc4n3c2=O)cc1,i,
CC1(C)CC(=O)c2c(C(F)(F)F)nn(-c3ccc(C(N)=O)c(NC4CCC(OC(=O)CN)CC4)c3)c2C1 (stereo unspecified),+!,
Cc1cnc(CC2CCN(C(=O)Nc3ccc4c(c3)OCCO4)C2)n1C1CC1 (stereo unspecified),i,
CN1CCC(N2CC[C@H](c3nc4ccccc4[nH]3)C2)CC1,+,MTase-Glo counter=-1.7%[114 µM]
CC1(C(=O)NC2CCCCCC2)Cn2nc(-c3ccco3)cc2C(=O)N1Cc1ccc2c(c1)OCO2 (stereo unspecified),i,
SMILES,Methyltransferases,others
COc1ccc(OC)c(CNC(=O)Cn2ccc3cc(S(=O)(=O)N4CCCCC4)ccc32)c1,i,
C1=C(c2nc(-c3ccncc3)cc3c2ccn3Cc2cccnc2)CCOC1,+,MTase-Glo counter=0.8%[85.7 µM]
Nc1ccc(-c2nc3ccc(-c4nc5ccc(N)cc5[nH]4)cc3[nH]2)cc1,i,
CCN1c2cc(C(=O)Nc3cccc(F)c3)ccc2C(=O)N2CCCC21 (stereo unspecified),i,
COc1ccc(S(=O)(=O)NC[C@H]2Cn3c(-c4ccc(Cl)cc4)cnc3CO2)cc1,+,MTase-Glo counter=-1.9%[85.7 µM]
Cc1ccccc1-c1[nH]nc2ncc(-c3c(C)noc3C)nc12,+,MTase-Glo counter=-4.1%[85.7 µM]
CC1(O)CC(O)C2C(C(=O)O)=COC(OC3OC(CO)C(O)C(O)C3OC(=O)/C=C/c3ccc(O)cc3)C21 (stereo unspecified),i,
O=C(Cn1nc2n(Cc3ccc(F)cc3)c(=O)c3ccccc3n2c1=O)NCc1ccc(Cl)cc1,i,
CC1(C(=O)NC2CCCCC2)Cn2nc(-c3cccs3)cc2C(=O)N1Cc1ccc2c(c1)OCO2 (stereo unspecified),i,
CCOc1ccc(CNC(=O)c2cc3n(n2)CC(C)(C(=O)NC2CCCCC2)N(C)C3=O)cc1 (stereo unspecified),i,
O=C(O)/C=C/c1ccc(O)c(O)c1,i,
O=S(=O)(NCCn1c(-c2ccc(F)cc2)nc2ccccc21)c1ccc(Br)cc1,i,
CCCCNC(=O)c1cc2n(n1)CC(C)(C(=O)NC1CCCC1)N(CCC)C2=O (stereo unspecified),i,
